In the supplement of paper PMC11732987, “Enantioselective OTUD7B fragment discovery through chemoproteomics screening and high-throughput optimisation” (Communications Chemistry, 2025):

What was measured:
Experiment in all cases: log2 ratio of Biotin-Ahx-Ub-VS probe labelling (fragment/DMSO); higher = less target engagement (more negative = stronger competition), active = hit call of the paper (q ≤ 0.05, log2 ratio ≤ -1)
Conditions in all cases: compound concentration: 200 uM; treatment time: 3 h
USP34 = USP34 (UniProt Q70CQ2)
How it was run: (§1)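 Average log2 ratios of fragment over vehicle were obtained by unpaired t-test from global-median-normalised Spectronaut label-free quantities. Proteins with ≥2 unique peptides were included. HEK293T lysate (495 µg per sample) was treated in triplicate with fragment at 200 µM or vehicle for 3 h, then with Biotin-Ahx-Ub-VS at 0.5 µM final for 1 h, and labelled DUBs were NeutrAvidin-enriched and run by diaPASEF LC-MS/MS.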

USP36 = molecular target: T1, USP36 (UniProt Q9P275)
T1 sequence (whole entry): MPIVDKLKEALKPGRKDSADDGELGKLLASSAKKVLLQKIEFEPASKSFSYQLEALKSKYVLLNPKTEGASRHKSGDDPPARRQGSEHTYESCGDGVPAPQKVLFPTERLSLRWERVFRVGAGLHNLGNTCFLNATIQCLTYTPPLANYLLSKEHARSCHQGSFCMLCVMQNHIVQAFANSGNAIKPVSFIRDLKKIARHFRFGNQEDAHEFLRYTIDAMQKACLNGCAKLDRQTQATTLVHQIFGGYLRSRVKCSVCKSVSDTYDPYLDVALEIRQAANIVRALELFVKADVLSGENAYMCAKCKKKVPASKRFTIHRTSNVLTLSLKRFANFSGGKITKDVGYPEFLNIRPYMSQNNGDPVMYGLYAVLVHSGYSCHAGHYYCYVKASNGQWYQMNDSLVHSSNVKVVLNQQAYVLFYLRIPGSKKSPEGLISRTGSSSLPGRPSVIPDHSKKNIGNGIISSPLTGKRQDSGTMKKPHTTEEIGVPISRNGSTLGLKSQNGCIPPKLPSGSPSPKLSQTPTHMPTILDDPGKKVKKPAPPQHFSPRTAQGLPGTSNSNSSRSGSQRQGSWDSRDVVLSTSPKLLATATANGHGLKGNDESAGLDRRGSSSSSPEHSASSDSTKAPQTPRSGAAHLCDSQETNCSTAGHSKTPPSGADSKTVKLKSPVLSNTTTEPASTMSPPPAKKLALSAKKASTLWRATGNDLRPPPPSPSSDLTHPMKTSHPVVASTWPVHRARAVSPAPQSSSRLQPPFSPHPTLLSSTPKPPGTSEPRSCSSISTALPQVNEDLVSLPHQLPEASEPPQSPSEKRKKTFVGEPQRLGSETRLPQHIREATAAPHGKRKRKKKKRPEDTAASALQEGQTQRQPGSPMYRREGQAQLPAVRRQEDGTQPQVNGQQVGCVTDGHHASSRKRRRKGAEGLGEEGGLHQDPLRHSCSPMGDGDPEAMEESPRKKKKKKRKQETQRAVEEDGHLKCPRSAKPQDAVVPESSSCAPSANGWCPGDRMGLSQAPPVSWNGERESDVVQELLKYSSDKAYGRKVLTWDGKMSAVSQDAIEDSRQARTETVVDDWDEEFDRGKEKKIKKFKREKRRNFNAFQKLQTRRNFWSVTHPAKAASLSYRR
How it was run: as §1

USP38 = molecular target: T2, USP38 (UniProt Q8NB14)
T2 sequence (whole entry): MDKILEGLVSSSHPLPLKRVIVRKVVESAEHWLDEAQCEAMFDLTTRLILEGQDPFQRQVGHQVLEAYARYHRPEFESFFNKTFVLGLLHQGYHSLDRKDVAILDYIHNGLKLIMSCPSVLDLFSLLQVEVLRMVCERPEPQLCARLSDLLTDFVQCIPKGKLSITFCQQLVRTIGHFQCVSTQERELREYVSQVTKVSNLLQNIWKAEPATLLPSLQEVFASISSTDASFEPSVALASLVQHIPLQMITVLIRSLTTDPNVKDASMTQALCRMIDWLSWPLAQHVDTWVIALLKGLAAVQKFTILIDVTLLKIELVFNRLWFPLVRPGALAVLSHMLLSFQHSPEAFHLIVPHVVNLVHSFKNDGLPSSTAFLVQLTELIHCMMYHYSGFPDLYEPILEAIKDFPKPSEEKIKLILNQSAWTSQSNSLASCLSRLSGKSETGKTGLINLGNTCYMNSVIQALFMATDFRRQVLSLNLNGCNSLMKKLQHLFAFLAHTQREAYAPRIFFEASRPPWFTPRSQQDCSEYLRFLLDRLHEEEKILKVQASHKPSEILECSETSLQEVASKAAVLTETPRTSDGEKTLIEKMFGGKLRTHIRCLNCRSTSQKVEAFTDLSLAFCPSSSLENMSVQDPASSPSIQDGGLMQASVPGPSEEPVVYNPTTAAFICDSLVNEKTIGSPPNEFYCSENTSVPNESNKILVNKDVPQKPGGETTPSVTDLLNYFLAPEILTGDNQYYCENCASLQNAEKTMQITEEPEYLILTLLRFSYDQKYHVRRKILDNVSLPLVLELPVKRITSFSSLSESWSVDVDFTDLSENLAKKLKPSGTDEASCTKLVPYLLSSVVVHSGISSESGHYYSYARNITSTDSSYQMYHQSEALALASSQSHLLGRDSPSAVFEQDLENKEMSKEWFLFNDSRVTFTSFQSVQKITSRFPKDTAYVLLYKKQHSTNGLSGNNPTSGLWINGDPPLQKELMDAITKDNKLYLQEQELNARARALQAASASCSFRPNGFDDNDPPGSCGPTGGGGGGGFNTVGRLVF
How it was run: as §1

USP39 = molecular target: T3, USP39 (UniProt Q53GS9)
T3 sequence (whole entry): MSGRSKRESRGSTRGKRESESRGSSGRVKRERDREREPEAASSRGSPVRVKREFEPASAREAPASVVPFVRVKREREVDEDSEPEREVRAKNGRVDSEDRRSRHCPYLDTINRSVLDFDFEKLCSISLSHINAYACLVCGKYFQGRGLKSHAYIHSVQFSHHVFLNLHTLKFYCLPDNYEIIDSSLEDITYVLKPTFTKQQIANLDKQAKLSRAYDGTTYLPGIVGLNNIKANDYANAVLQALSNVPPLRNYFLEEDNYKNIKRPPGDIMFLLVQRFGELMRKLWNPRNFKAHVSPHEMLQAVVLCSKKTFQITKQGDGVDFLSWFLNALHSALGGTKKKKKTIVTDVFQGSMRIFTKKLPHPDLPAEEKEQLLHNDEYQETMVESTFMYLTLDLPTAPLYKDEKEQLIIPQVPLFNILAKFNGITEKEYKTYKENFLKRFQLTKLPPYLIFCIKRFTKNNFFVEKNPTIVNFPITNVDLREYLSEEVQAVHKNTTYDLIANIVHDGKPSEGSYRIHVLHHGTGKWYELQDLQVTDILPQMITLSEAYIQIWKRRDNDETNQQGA
How it was run: as §1

USP4 = molecular target: T4, USP4 (UniProt Q13107)
T4 sequence (whole entry): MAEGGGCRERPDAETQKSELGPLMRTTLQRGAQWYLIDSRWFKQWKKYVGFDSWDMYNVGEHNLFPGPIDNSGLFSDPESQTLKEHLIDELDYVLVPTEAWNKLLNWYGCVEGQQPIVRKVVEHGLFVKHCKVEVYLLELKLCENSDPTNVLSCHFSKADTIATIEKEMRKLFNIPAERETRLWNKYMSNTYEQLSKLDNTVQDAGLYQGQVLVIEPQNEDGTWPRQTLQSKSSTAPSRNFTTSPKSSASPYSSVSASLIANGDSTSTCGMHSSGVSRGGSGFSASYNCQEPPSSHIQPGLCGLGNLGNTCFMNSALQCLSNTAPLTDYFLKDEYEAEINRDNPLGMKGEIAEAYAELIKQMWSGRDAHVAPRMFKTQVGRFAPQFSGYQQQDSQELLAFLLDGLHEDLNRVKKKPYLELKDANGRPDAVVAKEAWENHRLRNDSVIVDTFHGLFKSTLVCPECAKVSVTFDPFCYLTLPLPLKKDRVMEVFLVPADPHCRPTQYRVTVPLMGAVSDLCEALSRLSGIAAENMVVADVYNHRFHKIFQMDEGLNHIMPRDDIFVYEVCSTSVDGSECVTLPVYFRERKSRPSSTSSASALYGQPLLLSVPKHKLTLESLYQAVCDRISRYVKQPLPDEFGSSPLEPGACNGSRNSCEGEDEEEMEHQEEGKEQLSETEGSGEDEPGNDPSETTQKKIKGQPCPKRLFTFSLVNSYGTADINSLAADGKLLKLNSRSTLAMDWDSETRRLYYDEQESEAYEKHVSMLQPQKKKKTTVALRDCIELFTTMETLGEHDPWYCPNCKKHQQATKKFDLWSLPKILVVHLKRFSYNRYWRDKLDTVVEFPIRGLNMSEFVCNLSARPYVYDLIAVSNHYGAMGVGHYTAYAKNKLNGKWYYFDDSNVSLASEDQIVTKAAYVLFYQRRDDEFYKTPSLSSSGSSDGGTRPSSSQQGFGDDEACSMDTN
How it was run: as §1

Measured: log2 ratio of Biotin-Ahx-Ub-VS probe labelling

Sequence of USP34 (Q70CQ2 whole entry, the tested form may be a part): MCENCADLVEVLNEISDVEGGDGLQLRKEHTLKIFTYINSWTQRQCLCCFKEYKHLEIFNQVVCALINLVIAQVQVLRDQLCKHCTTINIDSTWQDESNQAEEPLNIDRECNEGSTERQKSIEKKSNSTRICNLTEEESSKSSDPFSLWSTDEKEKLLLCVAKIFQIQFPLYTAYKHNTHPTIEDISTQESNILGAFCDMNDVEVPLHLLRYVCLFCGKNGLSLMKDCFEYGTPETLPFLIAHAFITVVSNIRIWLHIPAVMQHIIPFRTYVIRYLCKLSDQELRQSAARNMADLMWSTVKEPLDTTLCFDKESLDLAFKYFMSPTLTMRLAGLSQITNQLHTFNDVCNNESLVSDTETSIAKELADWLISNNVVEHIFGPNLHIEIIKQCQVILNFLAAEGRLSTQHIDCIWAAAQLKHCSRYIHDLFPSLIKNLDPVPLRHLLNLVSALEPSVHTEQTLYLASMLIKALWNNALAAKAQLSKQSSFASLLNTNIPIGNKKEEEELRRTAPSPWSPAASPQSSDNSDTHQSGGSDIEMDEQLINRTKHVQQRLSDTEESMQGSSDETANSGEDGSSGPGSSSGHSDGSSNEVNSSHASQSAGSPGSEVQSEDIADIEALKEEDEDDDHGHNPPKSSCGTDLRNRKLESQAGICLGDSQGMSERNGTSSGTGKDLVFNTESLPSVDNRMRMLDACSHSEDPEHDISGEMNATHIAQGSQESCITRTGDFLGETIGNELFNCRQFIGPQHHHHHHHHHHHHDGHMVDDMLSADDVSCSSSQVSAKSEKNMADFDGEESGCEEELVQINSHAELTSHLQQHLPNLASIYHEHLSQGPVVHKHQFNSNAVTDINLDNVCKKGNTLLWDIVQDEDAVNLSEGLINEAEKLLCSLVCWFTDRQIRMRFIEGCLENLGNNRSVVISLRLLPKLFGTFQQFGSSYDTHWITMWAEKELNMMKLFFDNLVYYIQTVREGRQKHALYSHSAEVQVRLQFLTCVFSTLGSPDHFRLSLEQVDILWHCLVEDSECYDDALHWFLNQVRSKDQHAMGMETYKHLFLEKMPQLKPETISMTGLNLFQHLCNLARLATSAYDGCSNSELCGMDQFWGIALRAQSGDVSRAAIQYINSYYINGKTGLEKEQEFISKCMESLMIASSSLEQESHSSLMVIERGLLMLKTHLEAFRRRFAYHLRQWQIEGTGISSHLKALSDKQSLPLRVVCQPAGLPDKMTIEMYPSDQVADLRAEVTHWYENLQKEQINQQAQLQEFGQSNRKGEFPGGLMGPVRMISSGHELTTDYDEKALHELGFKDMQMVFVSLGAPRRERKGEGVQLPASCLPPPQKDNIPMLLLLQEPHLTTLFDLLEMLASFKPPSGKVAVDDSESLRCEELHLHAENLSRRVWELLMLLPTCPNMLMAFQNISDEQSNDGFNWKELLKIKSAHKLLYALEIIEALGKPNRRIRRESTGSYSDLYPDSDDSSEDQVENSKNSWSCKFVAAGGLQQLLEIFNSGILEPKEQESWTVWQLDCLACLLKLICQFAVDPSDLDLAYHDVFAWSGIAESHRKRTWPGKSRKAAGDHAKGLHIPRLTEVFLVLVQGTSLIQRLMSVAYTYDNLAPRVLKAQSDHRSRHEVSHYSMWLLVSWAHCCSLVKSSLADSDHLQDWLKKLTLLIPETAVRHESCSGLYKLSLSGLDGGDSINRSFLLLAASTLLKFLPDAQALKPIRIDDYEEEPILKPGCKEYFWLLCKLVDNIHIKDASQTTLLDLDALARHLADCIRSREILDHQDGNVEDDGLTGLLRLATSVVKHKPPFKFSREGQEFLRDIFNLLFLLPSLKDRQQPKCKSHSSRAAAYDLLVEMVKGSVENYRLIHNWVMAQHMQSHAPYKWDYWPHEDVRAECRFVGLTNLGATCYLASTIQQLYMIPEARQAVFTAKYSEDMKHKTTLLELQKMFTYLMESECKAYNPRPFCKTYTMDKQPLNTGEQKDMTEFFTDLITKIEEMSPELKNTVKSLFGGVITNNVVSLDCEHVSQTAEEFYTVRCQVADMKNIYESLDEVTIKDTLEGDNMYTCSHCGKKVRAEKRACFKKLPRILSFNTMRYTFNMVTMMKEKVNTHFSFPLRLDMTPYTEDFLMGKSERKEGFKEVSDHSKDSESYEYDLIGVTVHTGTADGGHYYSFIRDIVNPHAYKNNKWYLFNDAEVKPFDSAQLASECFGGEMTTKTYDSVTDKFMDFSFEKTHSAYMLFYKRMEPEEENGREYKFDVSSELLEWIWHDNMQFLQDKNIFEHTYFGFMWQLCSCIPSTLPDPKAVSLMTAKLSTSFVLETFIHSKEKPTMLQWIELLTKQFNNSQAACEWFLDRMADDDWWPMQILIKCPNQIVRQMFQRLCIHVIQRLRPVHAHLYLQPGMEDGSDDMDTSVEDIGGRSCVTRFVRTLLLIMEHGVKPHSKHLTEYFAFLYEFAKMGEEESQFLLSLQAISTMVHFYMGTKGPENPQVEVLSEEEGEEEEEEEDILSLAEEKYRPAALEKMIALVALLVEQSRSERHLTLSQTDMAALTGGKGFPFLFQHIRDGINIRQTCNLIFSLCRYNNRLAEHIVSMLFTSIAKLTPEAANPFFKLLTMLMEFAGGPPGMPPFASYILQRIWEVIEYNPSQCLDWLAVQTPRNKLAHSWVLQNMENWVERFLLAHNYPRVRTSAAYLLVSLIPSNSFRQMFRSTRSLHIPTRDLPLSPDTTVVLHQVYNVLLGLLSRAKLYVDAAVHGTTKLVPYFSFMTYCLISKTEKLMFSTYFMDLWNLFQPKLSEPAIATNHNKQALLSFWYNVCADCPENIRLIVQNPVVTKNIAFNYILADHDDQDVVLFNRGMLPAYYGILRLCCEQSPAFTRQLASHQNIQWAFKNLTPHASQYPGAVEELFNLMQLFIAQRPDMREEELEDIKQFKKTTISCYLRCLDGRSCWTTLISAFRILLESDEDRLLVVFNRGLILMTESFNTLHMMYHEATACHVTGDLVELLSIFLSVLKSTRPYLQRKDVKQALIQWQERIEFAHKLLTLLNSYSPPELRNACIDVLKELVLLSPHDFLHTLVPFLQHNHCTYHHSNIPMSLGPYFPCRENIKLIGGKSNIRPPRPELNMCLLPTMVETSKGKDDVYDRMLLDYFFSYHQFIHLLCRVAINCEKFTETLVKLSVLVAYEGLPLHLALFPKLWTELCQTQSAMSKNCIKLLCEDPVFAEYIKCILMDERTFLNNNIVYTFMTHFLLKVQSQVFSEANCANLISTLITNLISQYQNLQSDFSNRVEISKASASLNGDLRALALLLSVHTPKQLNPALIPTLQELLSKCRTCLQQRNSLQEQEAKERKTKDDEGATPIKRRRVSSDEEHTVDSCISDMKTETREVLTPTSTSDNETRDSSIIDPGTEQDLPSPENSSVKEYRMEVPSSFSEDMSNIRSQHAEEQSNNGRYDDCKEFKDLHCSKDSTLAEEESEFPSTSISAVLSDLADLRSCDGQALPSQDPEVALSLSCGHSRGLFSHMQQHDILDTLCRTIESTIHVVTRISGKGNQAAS

O=C(CCl)N1CCCN(C(=O)c2ccc(Cl)cc2)CC1
inactive: USP34 -0.425 | USP36 0.0741 | USP38 -0.22 | USP39 -0.317 | USP4 -0.259
